25 molecules from PubChem BioAssay (NCATS) can be followed below.

Test [1] in a line: Primary qHTS for Huh7 cytotoxicity: counterscreen for inhibitors of MERS-S pseudotyped particle cell entry (AID 1479147). Conditions: outcome: dose series up to 57.1 µM unless noted.
Test [2] can be described thus: Primary qHTS for inhibitors of MERS-S pseudo-typed particle cell entry (AID 1479149). For activity change, negative = inhibition: % is set by controls: 0 for no effect and ±100 for the full control effect. Note: nearly all actives have a fitted effect of over 60% in size. A general note: qHTS replaces the single test concentration by a dilution series.
A short description of test [3]: Primary qHTS for Vero E6 cytotoxicity: counterscreen for inhibitors of SARS-S pseudo-typed particle cell entry (AID 1479150). Particulars: outcome: dose series up to 57.1 µM unless noted.
Test [4] in a line: Cytotoxicity counterscreen for inhibitors of SARS-CoV-2 cell entry (AID 1645845). Note: nearly all actives have a fitted effect of over 50% in size. The procedure, abridged: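 ATP-content luminescence (ATPLite 1step, 15 min RT) read after 48 h compound exposure of Expi293F cells stably expressing human ACE2; normalized to cells-only wells and media-only wells.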
Test [5] can be described thus: Primary qHTS to identify inhibitors of SARS-CoV-2 cell entry (AID 1645846). Note: nearly all actives have a fitted effect of over 45% in size. Particulars: activity change, negative = inhibition: at 57.1 µM (top of the series) unless noted. In short, it runs like this: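 Inhibition of spike-mediated entry was scored in human ACE2-transfected Expi293F cells. Particles were MLV-pseudotyped with Wuhan-Hu-1 S carrying a 19-aa C-terminal deletion; signal was luciferase after two days, scaled between spike PP and fusion-protein-free PP.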

The next test relates to CRL-7250. Kind of test: qHTS assay to identify novel small-molecules to repurpose for Merkel cell carcinoma treatment (AID 1296009; active = well fitted curve in the direction sought with a large enough effect; an effect the other way counts as inactive or inconclusive; note: nearly all actives have a fitted effect of over 60% in size). Particulars: MCC and control cell lines, CellTiter-Glo viability, 72 h; series mostly up to 92 µM. In short, it runs like this:
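Cell viability measured by CellTiter-Glo following 72 hr compound treatment at 37 degree celsius, with NPC and MIPE libraries tested in 8- and 11-point concentration series.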

Test [6] can be described thus: Confirmatory qHTS for VERO E6 Cytotoxicity Assay: Counterscreen for SARS-CoV-2 CPE Assay (AID 1508605). For activity change, negative = cytotoxic: % is set by controls: 0 for no effect and ±100 for the full control effect. Note: nearly all actives have a fitted effect of over 60% in size. Note: potency is the fitted concentration of half-maximal effect.
Test [7] can be described thus: Confirmatory qHTS for activators (rescue) of SARS-CoV-2 Cytopathic Effect (CPE) (AID 1508606). Note: 0% is about no effect; nearly all actives have a fitted effect of over 70% in size.
The nature of test [8]: qHTS for inhibitors of Rabies Virus screened against the NCATS CANVASS Library (AID 1347402). Note: 0% is about no effect.
Test [9] can be described thus: Primary qHTS for inhibitors of SARS-S pseudo-typed particle cell entry (AID 1479145). For activity change, negative = inhibition: % is set by controls: 0 for no effect and ±100 for the full control effect. Note: nearly all actives have a fitted effect of over 45% in size.
In test [10] the target is Nucleoprotein (Lymphocytic choriomeningitis virus (strain Armstrong)) (UniProt P09992). Kind of test: qHTS for Inhibitors of the Functional Ribonucleoprotein Complex (vRNP) of Lymphocytic Choriomeningitis Arenaviruses (LCMV): LCMV Primary Screen - GLuc reporter signal (AID 1347086). Note: potency is the fitted concentration of half-maximal effect; nearly all actives have a fitted effect of over 70% in size.
A short description of test [11]: qHTS for Inhibitors of the Functional Ribonucleoprotein Complex (vRNP) of Lymphocytic Choriomeningitis Arenaviruses (LCMV): Viability assay - alamar blue signal for LCMV Primary Screen (AID 1347085; calls by dose curve; tested in HEK293 reporter line; note: % is set by controls: 0 for no effect and ±100 for the full control effect; nearly all actives have a fitted effect of over 80% in size).
The target of test [12] is Nuclear receptor subfamily 1 group I member 3 (Homo sapiens) (UniProt Q14994). Kind of test: Primary qHTS for antagonist of constitutive androstane receptor (CAR) against the NCATS DSHEA and TCM libraries (AID 1794836; active = well fitted curve in the direction sought with a large enough effect; an effect the other way counts as inactive or inconclusive;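 note: HepG2 cells stably expressing hCAR with CYP2B6 luciferase reporter stimulated by CITCO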). In short, it runs like this: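 Antagonist mode: CAR reporter luminescence (ONE-Glo) in HepG2-CYP2B6-hCAR cells stimulated with 48 uM CITCO (final) over 24 h at 37 C, compounds titrated; viability read first by CellTiter-Fluor fluorescence.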

A short description of test [13]: KB-8-5-11 P-gp reporter qHTS against the NCATS DSHEA and TCM libraries (AID 1919977; active = well fitted curve in the direction sought with a large enough effect; an effect the other way counts as inactive or inconclusive; note: 0% is about no effect). The procedure, abridged: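 KB-8-5-11, 500 cells/well, DMEM/10% FBS without colchicine; 4 h attach; cpd titrations, 72 h, 37C/5% CO2; CellTiter-Glo, 30 min RT, luminescence.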

SMILES strings stand for the structures. Results filed as inconclusive are left out. The source made the active and inactive calls. Unless noted, calls come from the whole dose curve. Numbered stars: 1 amine (or outer) side, 2 acyl side, 3 side chain; on linkers, the order of the positions; unused ones are H or OH. Bridge positions count the residues as written; N and C are the ends. Square brackets hold non-standard residues; d marks the D form. Peptide text beside a SMILES is read from it. * marks the point of attachment. ξ: configuration not given here. ξhTyr(3S-OH,4S-OH,3'-OSO3H) = NC(C(=O)O)[C@H](O)[C@@H](O)c1ccc(O)c(OS(=O)(=O)O)c1; Orn(4R-OH,5R-OH) = O=C([C@H](C[C@@H](O)[C@@H](O)N[*:3])N[*:1])[*:2]; X2 = CCCCCOc1ccc(-c2cc(-c3ccc(C(=O)*)cc3)no2)cc1; X3 = C[C@H]1CN([*:1])C(C(=O)[*:2])[C@H]1O; ξGln(3R-OH) = NC(=O)C[C@@H](O)C(N)C(=O)O; ξPro(4R-OH) = O=C(O)C1C[C@@H](O)CN1; ξThr(3R) = C[C@@H](O)C(N)C(=O)O

Sequence of Nucleoprotein (Lymphocytic choriomeningitis virus (strain Armstrong)) (P09992 whole entry, looked up): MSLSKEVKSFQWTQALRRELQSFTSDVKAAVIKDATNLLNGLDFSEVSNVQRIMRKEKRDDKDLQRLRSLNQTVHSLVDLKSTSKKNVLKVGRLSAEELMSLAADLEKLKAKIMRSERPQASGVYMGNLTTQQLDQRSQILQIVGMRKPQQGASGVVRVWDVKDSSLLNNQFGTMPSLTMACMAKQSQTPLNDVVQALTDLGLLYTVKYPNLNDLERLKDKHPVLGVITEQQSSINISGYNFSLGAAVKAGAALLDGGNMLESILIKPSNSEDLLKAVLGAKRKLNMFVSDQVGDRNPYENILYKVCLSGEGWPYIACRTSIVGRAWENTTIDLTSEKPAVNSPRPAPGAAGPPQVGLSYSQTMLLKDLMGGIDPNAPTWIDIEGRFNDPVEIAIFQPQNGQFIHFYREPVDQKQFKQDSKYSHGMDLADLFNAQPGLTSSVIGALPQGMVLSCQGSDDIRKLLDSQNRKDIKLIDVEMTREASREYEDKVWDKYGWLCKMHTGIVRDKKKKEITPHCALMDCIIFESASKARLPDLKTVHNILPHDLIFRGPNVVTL
Sequence of Nuclear receptor subfamily 1 group I member 3 (Homo sapiens) (Q14994 whole entry, looked up): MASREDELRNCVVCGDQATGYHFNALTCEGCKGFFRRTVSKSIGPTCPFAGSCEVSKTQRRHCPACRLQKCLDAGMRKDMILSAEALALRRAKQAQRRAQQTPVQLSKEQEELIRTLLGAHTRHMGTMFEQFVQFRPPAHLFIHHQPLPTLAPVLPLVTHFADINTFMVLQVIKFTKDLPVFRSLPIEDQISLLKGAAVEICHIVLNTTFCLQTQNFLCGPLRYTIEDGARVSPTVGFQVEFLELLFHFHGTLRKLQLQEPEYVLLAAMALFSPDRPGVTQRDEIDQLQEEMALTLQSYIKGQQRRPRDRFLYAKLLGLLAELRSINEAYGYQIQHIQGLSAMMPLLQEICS

Consider `C[C@H](O)[C@H](O)[C@H]1CNc2nc(N)[nH]c(=O)c2N1`, for which the result in test [1] and in test [3] was inactive. For the same molecule, the Potency entry (in test [2]; in test [4]; in the test on CRL-7250) was “inactive” in each case. In addition, in [5], the activity change, negative = inhibition is -28%.

As for `COc1ccccc1OCCN1CC(COc2cccc3[nH]c4ccccc4c23)OCC1=O` (centres undefined), the Potency entry (in test [6]; in [7]; in the test with CRL-7250) was “inactive” in each case.

`C[C@@H]1O[C@@H](O[C@H]2[C@H](OC(=O)[C@]34CCC(C)(C)C[C@H]3C3=CCC5[C@@]6(C)C[C@H](O)[C@H](O[C@@H]7O[C@H](CO)[C@@H](O)[C@H](O)[C@H]7O)[C@@](C)(CO)C6[C@H](O)C[C@@]5(C)[C@]3(C)C[C@H]4O)OC[C@H](O)[C@@H]2O)[C@H](O)[C@H](O)[C@H]1O[C@@H]1OC[C@@H](O)[C@H](O[C@H]2OC[C@](O)(CO)[C@H]2O)[C@H]1O` (some centres undefined): the activity change, negative = cytotoxic in test [6] is -21.6% [at 3.67 µM] (inactive). Moreover, the outcome in the test with CRL-7250 is “inactive [at 9.27 µM]”.

For `CC(C)c1ccc2c(c1)CCC1[C@](C)(C(=O)O)CCC[C@]21C` (some centres undefined), in test [8], the molecule was classed as inactive. The Potency entry in the test on CRL-7250 was “inactive”.

For `COc1ccc2c3c1O[C@H]1C[C@@H](O)C=C[C@@]31CCN(C)C2`, the Potency result (in [9]; in [2]; in [4]; in [5]; with CRL-7250) was “inactive” each time. The molecule was called inactive in [1] and in test [3].

Take `Cc1onc(-c2ccccc2)c1C(=O)N[C@@H]1C(=O)N2[C@@H]1SC(C)(C)[C@@H]2C(=O)O`: the Potency entry (in test [9]; in test [2]; in the test on CRL-7250) was “inactive” each time. The molecule was called inactive in [1] and in test [3]. For the same molecule, the activity change, negative = inhibition in [5] was -25.7%.

For `CCCSc1nc(N[C@@H]2C[C@H]2c2ccc(F)c(F)c2)c2nnn([C@@H]3C[C@H](OCCO)[C@@H](O)[C@H]3O)c2n1`, the call in test [1] and in [3] was inactive. The Potency result (in test [2]; in test [4]; in the test on CRL-7250) was “inactive” each time.

As for `Cc1c(C)n(Cc2ccc(-c3ccccc3C(=O)O)cc2)c2ccc(C(=O)N[C@@H](C)c3ccc([N+](=O)[O-])cc3)cc12`, the Potency in test [10] is 4.85 µM (active). Further, the Potency entry in the test with CRL-7250 was “inactive”.

In the case of `O=C(Nc1ccccc1)Nc1ccc(-c2ccc(C(=O)[C@H]3CCC[C@H]3C(=O)O)cc2)cc1`, the Potency entry (in test [11]; in the test on CRL-7250) was “inactive” throughout.

With `C[C@@H]1O[C@@H](O[C@H]2[C@H](OC(=O)[C@]34CCC(C)(C)C[C@H]3C3=CCC5[C@@]6(C)CC[C@H](O[C@@H]7O[C@H](CO[C@@H]8OC[C@H](O)[C@H](O)[C@H]8O)[C@@H](O)[C@H](O)[C@H]7O)C(C)(C)C6CC[C@@]5(C)[C@]3(C)C[C@H]4O)OC[C@@H](O)[C@@H]2O)[C@H](O)[C@H](O[C@@H]2OC[C@](O)(CO)[C@H]2O)[C@H]1O[C@@H]1OC[C@H](O)[C@H](O[C@@H]2OC[C@@H](O)[C@H](O)[C@H]2O)[C@H]1O` (some centres undefined), the Potency in [6] is 1.91 µM (active). The outcome in the test on CRL-7250 is “inactive [at 9.27 µM]”.

Regarding `O=c1[nH]c2ccccc2n1CCN1CCN(c2cccc(C(F)(F)F)c2)CC1`, the molecule was called inactive in test [1] and in [3]. For the same molecule, the Potency entry (in test [4]; in the test on CRL-7250) was “inactive” throughout.

Take `CCCCCOc1ccc(-c2cc(-c3ccc(C(=O)N[C@H]4C[C@@H](O)[C@@H](O)NC(=O)C5[C@@H](O)[C@@H](C)CN5C(=O)C([C@H](O)CC(N)=O)NC(=O)C([C@H](O)[C@@H](O)c5ccc(O)c(OS(=O)(=O)O)c5)NC(=O)C5C[C@@H](O)CN5C(=O)C([C@@H](C)O)NC4=O)cc3)no2)cc1` (stereo partly drawn) (X2-[Orn(4R-OH,5R-OH)][ξThr(3R)][ξPro(4R-OH)][ξhTyr(3S-OH,4S-OH,3'-OSO3H)][ξGln(3R-OH)][X3]; lactam 1-C): the Potency result (in [9]; in [2]; in test [4]; with CRL-7250) was “inactive” throughout. Moreover, in [1], the outcome was “inactive [at 26.4 µM]”. For the same molecule, the molecule was classed as inactive in test [3].

Turning to `CS(=O)(=O)c1ccc(Oc2cc(F)cc(C#N)c2)c2c1[C@H](O)C(F)(F)C2`, the Potency entry (in [4]; in [5]; with CRL-7250) was “inactive” each time.

For `C=C1C[C@@]2(O)O[C@@]3(C[C@H]2C(C)C)[C@@H](C)CC[C@@H]13`, the Potency result (in [4]; in test [5]; with CRL-7250) was “inactive” throughout.

On to `CC(C)=CCC(O)/C(C)=C/CO[C@@H]1O[C@H](CO)[C@@H](O)[C@H](O)[C@H]1O` (some centres undefined), for which the Potency entry (in test [12]; in the test with CRL-7250) was “inactive” throughout. Besides, the call in test [13] was inactive.

Turning to `COc1ccc(-c2cnc3c(-c4cccc5ncccc45)cnn3c2)cc1`, the Potency entry (in test [4]; in test [5]; in the test with CRL-7250) was “inactive” in each case.

With `COCCCc1sc(-c2ccccc2)nc1C(=O)Nc1ccccc1-c1nc2cc(CN3CCCC3)cnc2s1`, the Potency result (in test [4]; in [5]; in the test on CRL-7250) was “inactive” each time.

On to `CNc1nc(C)nc(N[C@H]2CCC[C@@H](C(=O)NCc3ccc(C#N)cc3C(F)(F)F)C2)n1`, for which the Potency entry (in test [4]; in test [5]; in the test on CRL-7250) was “inactive” each time.

For the molecule `N#Cc1cccc(-c2c[nH]c3ncnc(N4CCOCC4)c23)c1`, the Potency entry (in test [4]; in test [5]; with CRL-7250) was “inactive” throughout.

Consider `Cc1cccc(Oc2cnc(=O)[nH]c2)c1`, for which the Potency result (in [4]; with CRL-7250) was “inactive” in each case. In addition, the activity change, negative = inhibition in test [5] was -20%.

Take `O=C([C@@H](Cc1cccc(C(F)(F)F)c1)NS(=O)(=O)c1cc(F)c2c(c1)CCNC2)N1CCCC1`: the Potency result (in test [4]; in the test with CRL-7250) was “inactive” in each case.

As to `CO[C@@H]1COCC[C@@H]1N[C@@H]1CC[C@@](C(=O)N2CCc3ncc(C(F)(F)F)cc3C2)(C(C)C)C1`, the Potency entry (in [4]; in [5]; with CRL-7250) was “inactive” in each case.

For the molecule `c1cc(-c2cnn3cc(-c4ccc(N5CCNCC5)cc4)cnc23)c2cccnc2c1`, the Potency entry (in test [4]; in [5]; with CRL-7250) was “inactive” throughout.

`Cc1cccc(-c2[nH]c(CNc3ccccc3F)nc2-c2ccc3ncnn3c2)n1`: the activity change, negative = inhibition in test [5] is -32.1%. In addition, in the test with CRL-7250, the Potency entry was “inactive”.

Turning to `COc1ccc2cc(OCC3(C(=O)O)CN(C(=O)c4ccc(F)cc4)C3)ccc2c1`, the Potency result (in [4]; with CRL-7250) was “inactive” each time. For the same molecule, in test [5], the activity change, negative = inhibition was -2.33%.
